{"source": "PubChem BioAssay AID1259313", "about": "(Sanford-Burnham Center for Chemical Genomics, 2017)", "note": "Among all 340,000 compounds or so, about 8,500 (2.5%) were called active.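 How the source made its calls: active means melting temperature shift of at least 10% of the positive control shift, at one fixed dose; inactive means the rest.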 For the sample, actives were picked, then their nearest neighbours and some compounds at random.", "data": [{"tested_on": "Glutamate receptor ionotropic, NMDA 3A (GRIN3A) ligand-binding domain", "assay": "binders of NR3A ligand-binding domain, primary screen, biophysical, differential scanning fluorimetry, uHTS (AID 1259313)", "settings": "NR3A LBD differential scanning fluorimetry, at 25 µM, hits give high values, 0% = protein alone, 100% = glycine-bound protein", "values": [{"smiles": "Cc1cc(Cl)c(S(=O)(=O)NCCC(=O)O)cc1OCC(N)=O", "Tm shift relative to glycine control": "-2.09% (inactive)"}, {"smiles": "Cc1cc(C)n(S(=O)(=O)c2cccc([N+](=O)[O-])c2)n1", "Tm shift relative to glycine control": "-0.54% (inactive)"}, {"smiles": "CCc1cc2c(SCC(=O)Nc3ncc(Cl)c(C)c3Cl)ncnc2s1", "Tm shift relative to glycine control": "-1.41% (inactive)"}, {"smiles": "NS(=O)(=O)c1cccc(NC(=O)CSc2nc3ccccc3n2-c2ccccc2)c1", "Tm shift relative to glycine control": "-3.25% (inactive)"}, {"smiles": "CSc1ncccc1C(=O)Nc1ccc2c(c1)OCO2", "Tm shift relative to glycine control": "-2.2% (inactive)"}, {"smiles": "CC(C)C[C@H](NC(=O)N1CCn2c1nc1ccccc12)C(=O)NC1CC1", "Tm shift relative to glycine control": "-0.74% (inactive)"}, {"smiles": "CCOC(=O)c1nn(-c2ccccc2F)c2nc(Nc3ccccc3)cc(=O)n12", "Tm shift relative to glycine control": "0.55% (inactive)"}, {"smiles": "C=CCN1C(=O)C(O)(CC(=O)c2ccc(Cl)cc2)c2ccccc21", "note": "(stereo unspecified)", "Tm shift relative to glycine control": "-2.1% (inactive)"}, {"smiles": "O=C(NNC(=O)c1cccc(S(=O)(=O)Nc2ccc(Cl)cc2)c1)c1ccc(=O)[nH]c1", "Tm shift relative to glycine control": "0.33% (inactive)"}, {"smiles": "CCS(=O)(=O)c1ccc(O)c(NC(=O)COc2ccc(Cl)cc2)c1", "Tm shift relative to glycine control": "1.4% (inactive)"}, {"smiles": "Cc1cccc(C(=O)N2CCN(S(=O)(=O)N3CCCCC3)CC2)c1", "Tm shift relative to glycine control": "11.1% (active)"}, {"smiles": "Cc1ccc(Oc2nc3ccccc3n3c(C)nnc23)cc1", "Tm shift relative to glycine control": "12.7% (active)"}, {"smiles": "O=C(CSc1ccc(C(F)(F)F)cc1[N+](=O)[O-])NCCOc1ccccc1", "Tm shift relative to glycine control": "-6.06% (inactive)"}, {"smiles": "CCOC(=O)C1CCCN(C(=O)Cn2ncc3c(=O)oc4ccc(C)cc4c32)C1", "note": "(stereo unspecified)", "Tm shift relative to glycine control": "-4.2% (inactive)"}, {"smiles": "CC(C)CCN1CCN=C1N(C)C", "Tm shift relative to glycine control": "-0.97% (inactive)"}, {"smiles": "Cc1ccc(Sc2cc(C(=O)c3ccccc3C(=O)O)ccc2[N+](=O)[O-])cc1", "Tm shift relative to glycine control": "2.48% (inactive)"}, {"smiles": "CN(NC(=O)C1CC(=O)N(c2ccccc2)C1)C1=NS(=O)(=O)c2ccccc21", "note": "(stereo unspecified)", "Tm shift relative to glycine control": "-0.38% (inactive)"}, {"smiles": "CCNC(=S)Nc1ccc(OC(F)(F)F)cc1", "Tm shift relative to glycine control": "-1.13% (inactive)"}, {"smiles": "NS(=O)(=O)c1ccc(CCNc2nc(C(F)(F)F)nc3ccccc23)cc1", "Tm shift relative to glycine control": "-7.08% (inactive)"}, {"smiles": "Cn1cccc1C(=O)N1CCc2ccccc2C1", "Tm shift relative to glycine control": "38.1% (active)"}, {"smiles": "Cc1ccc(C)c(NC(=O)COC(=O)Cn2c(C)csc2=O)c1", "Tm shift relative to glycine control": "3.33% (inactive)"}, {"smiles": "CCOC(=O)c1sc(-c2cccc([N+](=O)[O-])c2)cc1N", "Tm shift relative to glycine control": "20.4% (active)"}, {"smiles": "O=C(c1ccc(OC2CCN(Cc3ccccn3)CC2)cc1)N1CCCCCC1", "Tm shift relative to glycine control": "0.85% (inactive)"}, {"smiles": "O=C1c2ccccc2C(O)N1Cc1ccccc1", "note": "(stereo unspecified)", "Tm shift relative to glycine control": "0.38% (inactive)"}, {"smiles": "CC(C)S(=O)(=O)c1csc(NC(=O)Nc2ccc(Cl)cc2)c1Cl", "Tm shift relative to glycine control": "24.3% (active)"}, {"smiles": "COc1ccc2oc(=O)cc(-c3cc4ccccc4o3)c2c1", "Tm shift relative to glycine control": "-4.08% (inactive)"}]}]}
